Measurements: PubChem BioAssay (NCATS)
Records with an inconclusive call do not appear. Unmarked numbers belong to inactive results. Activity calls are given as the source filed them. The call rests on the fitted dose curve; in most records, active means well fitted cell-killing curve with a large enough effect; inconclusive means small, poorly fitted or top-dose-only effect, or effect the other way; inactive means no such curve, though single readings can be large or run the other way.

Columns and labels:
[1] = Quantitative High-Throughput drug screen in 47 multiple myeloma cell lines against the NCATS MIPE library collection: OPM1_PLB cell viability assay (AID 1918989); further: nearly all actives have a fitted effect of over 40% in size
In short: (§1)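 Readout: median RLU from CellTiter-Glo after 5 min at room temperature. Preceding step was 48 h drug treatment of 500 cells/well at 37 °C, 5% CO2, with DMSO-only and media-only control wells.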

[2] = Quantitative High-Throughput drug screen in 47 multiple myeloma cell lines against the NCATS MIPE library collection: SKMM1_PLB cell viability assay (AID 1919863); details: SKMM1 myeloma viability, CellTiter-Glo ATP, 48 h; viability: stronger effect = lower value; further: nearly all actives have a fitted effect of over 35% in size
In short: as §1

[3] = Quantitative High-Throughput drug screen in 47 multiple myeloma cell lines against the NCATS MIPE library collection: U266_ATCC cell viability assay (AID 1919864); further: nearly all actives have a fitted effect of over 35% in size
In short: as §1

[4] = Quantitative High-Throughput drug screen in 47 multiple myeloma cell lines against the NCATS MIPE library collection: XG6_PLB cell viability assay (AID 1919865); further: nearly all actives have a fitted effect of over 40% in size
In short: as §1

[5] = Quantitative High-Throughput drug screen in 47 multiple myeloma cell lines against the NCATS MIPE library collection: XG1_PLB cell viability assay (AID 1919866); further: nearly all actives have a fitted effect of over 35% in size
In short: as §1

[6] = Quantitative High-Throughput drug screen in 47 multiple myeloma cell lines against the NCATS MIPE library collection: VP6_DJ cell viability assay (AID 1919867); further: nearly all actives have a fitted effect of over 40% in size
In short: as §1

[7] = Quantitative High-Throughput drug screen in 47 multiple myeloma cell lines against the NCATS MIPE library collection: UTMC2_PLB cell viability assay (AID 1919868); details: CellTiter-Glo ATP luminescence, 48 h; viability (% of DMSO control): at 45.8 µM (top of the series); further: nearly all actives have a fitted effect of over 55% in size
In short: as §1

[8] = Quantitative High-Throughput drug screen in 47 multiple myeloma cell lines against the NCATS MIPE library collection: PE2_PLB cell viability assay (AID 1919869); further: nearly all actives have a fitted effect of over 35% in size
In short: as §1

[9] = Quantitative High-Throughput drug screen in 47 multiple myeloma cell lines against the NCATS MIPE library collection: PCM6_Riken cell viability assay (AID 1919870); further: nearly all actives have a fitted effect of over 30% in size
In short: as §1

[10] = Quantitative High-Throughput drug screen in 47 multiple myeloma cell lines against the NCATS MIPE library collection: KMS28BM_JCRB cell viability assay (AID 1919874); further: nearly all actives have a fitted effect of over 35% in size
In short: as §1

[11] = Quantitative High-Throughput drug screen in 47 multiple myeloma cell lines against the NCATS MIPE library collection: OPM2_DSMZ cell viability assay (AID 1919872); further: nearly all actives have a fitted effect of over 30% in size
In short: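 Myeloma cell lines, 500 cells per well, exposed to MIPE 4.0 library compounds for 48 h at 37C, 5% CO2. Viability from ATP by CellTiter-Glo luminescence; normalised to DMSO (100%) and media-only (0%) wells.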

[12] = Quantitative High-Throughput drug screen in 47 multiple myeloma cell lines against the NCATS MIPE library collection: KMS11_JCRBsus cell viability assay (AID 1919873); further: nearly all actives have a fitted effect of over 50% in size
In short: as §1

[13] = Quantitative High-Throughput drug screen in 47 multiple myeloma cell lines against the NCATS MIPE library collection: RPMI8226_ATCC cell viability assay (AID 1919871); further: nearly all actives have a fitted effect of over 30% in size
In short: as §1
Potency means the concentration at half of the fitted maximal effect.

Row | SMILES | Potency [1] | Potency [2] | Potency [3] | Potency [4] | Potency [5] | Potency [6] | Potency [7] | Potency [8] | Potency [9] | Potency [10] | Potency [11] | Potency [12] | viability [2] [%] | Potency [13]
1 | O=c1cc(N2CCOCC2)oc2c(-c3cccc4c3sc3ccccc34)cccc12 | 4.18 µM (active) | 11.8 µM (active) | inactive | 5.9 µM (active) | 6.62 µM (active) | 3.72 µM (active) | 5.9 µM (active) | 9.35 µM (active) | 8.33 µM (active) | 3.72 µM (active) |  |  |  | 
2 | COCCOC(=O)C1=C(C)NC2=C(C(=O)CC(c3ccccc3OC)C2)C1c1cccc(O)c1 (stereo unspecified) | 6.62 µM (active) | 10.5 µM (active) | 13.2 µM (active) | 2.64 µM (active) | 4.18 µM (active) | 2.96 µM (active) |  | 16.6 µM (active) |  |  | 16.6 µM (active) | 5.26 µM (active) |  | 
3 | CC(C(=O)O)c1ccc(-c2ccccc2)c(F)c1 (stereo unspecified) | inactive |  | 20.9 µM (active) | 20.9 µM (active) | 9.35 µM (active) | 13.2 µM (active) |  |  | 14.8 µM (active) | 14.8 µM (active) | inactive |  | 102 | 
4 | N#CC(=C(N)Sc1ccccc1N)C(C#N)=C(N)Sc1ccccc1N | 20.9 µM (active) | 1.32 µM (active) | 5.26 µM (active) | 14.8 µM (active) |  | 20.9 µM (active) | 8.33 µM (active) | 18.7 µM (active) |  |  | inactive | 8.33 µM (active) |  | 10.5 µM (active)
5 | CO[C@H]1C=CC=C(C)C(=O)NC2=CC(=O)C(NCCN(C)C)=C(C[C@@H](C)C[C@H](OC)[C@@H](O)[C@@H](C)C=C(C)[C@@H]1OC(N)=O)C2=O | 0.0662 µM (active) | 0.372 µM (active) | 0.0662 µM (active) | 0.105 µM (active) | 0.0372 µM (active) | 0.0093 µM (active) | 0.0662 µM (active) | 0.0935 µM (active) | 0.105 µM (active) | 0.166 µM (active) | 0.0743 µM (active) | 0.0093 µM (active) |  | 0.0469 µM (active)
6 | Oc1ccc(C2CCN(c3ccnc4ccccc34)CC2)cc1O | 16.6 µM (active) |  | 3.32 µM (active) | 6.62 µM (active) | 0.833 µM (active) | 14.8 µM (active) |  | 16.6 µM (active) | 13.2 µM (active) | 4.69 µM (active) |  | 18.7 µM (active) | 103 | 16.6 µM (active)
7 | CC=CC(=O)N(CC)c1ccccc1C | inactive |  | inactive | 23.5 µM (active) |  | 29.6 µM (active) | inactive | inactive |  | inactive | inactive | inactive | 126 | 3.72 µM (active)
8 | CNC1CCC(N(Cc2cccc(-c3ccncc3)c2)C(=O)c2sc3c(F)ccc(F)c3c2Cl)CC1 (stereo unspecified) | 13.2 µM (active) | 18.7 µM (active) | 18.7 µM (active) | 14.8 µM (active) | 18.7 µM (active) | 13.2 µM (active) | 20.9 µM (active) | 10.5 µM (active) | 14.8 µM (active) | 26.4 µM (active) |  | 9.35 µM (active) |  | 18.7 µM (active)
9 | COc1cc2nc(-c3ccc(N4CCN(C)CC4)cc3)nc(NCCN3CCOCC3)c2cc1OC | 0.166 µM (active) | 0.132 µM (active) | 0.0209 µM (active) | 0.166 µM (active) | 0.0372 µM (active) | 0.187 µM (active) | 0.935 µM (active) | 0.148 µM (active) | 0.166 µM (active) | 0.105 µM (active) | 3.32 µM (active) | 0.0935 µM (active) |  | 
10 | O=C(CCN1CCN(C(=O)OCc2cc(Cl)cc(Cl)c2)CC1)c1ccc2[nH]c(=O)oc2c1 | inactive |  | inactive | inactive |  | inactive |  | inactive | inactive | inactive |  | inactive | 136 | 
11 | O=C(NCc1ccccc1)c1csc(Nc2ccncn2)n1 | 13.2 µM (active) | 18.7 µM (active) | 18.7 µM (active) | 18.7 µM (active) | 16.6 µM (active) | 16.6 µM (active) | 16.6 µM (active) | 13.2 µM (active) | 8.33 µM (active) | 18.7 µM (active) |  | 26.4 µM (active) |  | 
12 | NC1CCC(Nc2nc(Nc3ccc(C(=O)N4CCCCC4)cc3)c3ncn(-c4cccc(F)c4)c3n2)CC1 (stereo unspecified) | inactive |  | inactive | inactive | inactive |  |  | inactive |  | inactive | inactive | inactive | 125 | inactive
13 | Cc1ccccc1C(C(=O)NC1CCCCC1)N(C(=O)Cn1ccnc1C)c1cccc(F)c1 (stereo unspecified) | inactive | 0.469 µM (active) | 5.26 µM (active) | inactive | inactive |  |  | inactive |  |  |  | inactive |  | 
14 | CC1(C)O[C@H]2C[C@@H]3[C@H]4CCC5=CC(=O)C=C[C@]5(C)[C@@]4(F)[C@@H](O)C[C@]3(C)[C@]2(C(=O)CO)O1 | inactive |  | inactive | inactive | inactive |  | inactive | inactive | 0.059 µM (active) | inactive | inactive | 0.0083 µM (active) | 108 | 0.003 µM (active)
